Experimental data: PubChem BioAssay AID1159580 (chemical genetic matrix, 2015)
“And” between values parts separate entries of the source, which are not always exact repeats. Equal entries are not always repeated. About 2,000 (36%) of roughly 5,500 compounds were called active. About 18% were inconclusive and are not listed. Rule as the data show it: active = normalized growth mostly below about 0.91 (no sharp cut-off); inconclusive = no clear call, values can overlap the other calls; inactive = mostly above about 0.92. Some of the results follow.

Assay: chemical genetic growth profiling, strain panel (AID 1159580);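 also: tested at 20 µM; growth read once vehicle control cultures reached saturation at 30 °C; 1 = growth at the plate median or of vehicle wells; lower values mean less growth of the strain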
Conditions: S. cerevisiae deletion strains, growth OD

Measured: normalized growth

CC1Cc2ccccc2N1NC(=O)c1ccc(Cl)c(S(N)(=O)=O)c1 (centres undefined)
inactive: locus YAL013W, strain DEP1, hits give low values 1.01 | locus YAL021C, strain ccr4, hits give low values 1 | locus YAL026C, strain drs2, hits give low values 1 | locus YAL030W, strain snc1, hits give low values 0.998 | locus YBL061C, strain skt5, hits give low values 0.999 | locus YBR009C, strain hhf1, hits give low values 0.996 | locus YBR021W, strain FUR4, hits give low values 1.01 | locus YBR023C, strain chs3, hits give low values 1 | locus YBR171W, strain sec66, hits give low values 0.997 | locus YBR229C, strain ROT2, hits give low values 1.01 | locus YBR231C, strain swc5, hits give low values 0.978 | locus YBR279W, strain paf1, hits give low values 1 | locus YCL011C, strain gbp2, hits give low values 1.01 | locus YCL016C, strain dcc1, hits give low values 0.996 | locus YCL029C, strain bik1, hits give low values 1.01 | locus YCL061C, strain MRC1, hits give low values 1.01 | locus YCL069W, strain vba3, hits give low values 0.991 | locus YCR088W, strain abp1, hits give low values 1.01 | locus YDL005C, strain med2, hits give low values 0.999 | locus YDL035C, strain GPR1, hits give low values 1.02 | locus YDL040C, strain nat1, hits give low values 0.997 | locus YDL074C, strain BRE1, hits give low values 1.02 | locus YDL101C, strain DUN1, hits give low values 1.01 | locus YDL134C, strain PPH21, hits give low values 1.03 | locus YDL185W, strain tfp1, hits give low values 0.989 | locus YDL192W, strain arf1, hits give low values 0.999 | locus YDR001C, strain nth1, hits give low values 1 | locus YDR069C, strain doa4, hits give low values 1 | locus YDR101C, strain arx1, hits give low values 1.02 | locus YDR137W, strain rgp1, hits give low values 1.01 | locus YDR159W, strain sac3, hits give low values 0.992 | locus YDR162C, strain NBP2, hits give low values 1.01 | locus YDR195W, strain ref2 0.979 | locus YDR297W, strain sur2, hits give low values 0.998 | locus YDR318W, strain mcm21, hits give low values 0.991 | locus YDR334W, strain swr1, hits give low values 1.01 | locus YDR335W, strain msn5, hits give low values 1 | locus YDR388W, hits give low values 1 | locus YDR392W, strain spt3, hits give low values 0.973 | locus YDR502C, strain sam2, hits give low values 1 | locus YEL003W, strain gim4, hits give low values 1 | locus YEL037C, strain rad23, hits give low values 1 | locus YEL061C, strain CIN8 (second series), hits give low values 0.999 | locus YEL061C, strain CIN8, hits give low values 1.01 | locus YER015W, strain faa2, hits give low values 1.01 | locus YER016W, strain bim1, hits give low values 0.995 | locus YER110C, hits give low values 0.996 | locus YER111C, strain swi4, hits give low values 1 | locus YER155C, strain BEM2 (second series), hits give low values 1.01 | locus YER155C, strain BEM2, hits give low values 1.01 | locus YER167W, strain BCK2, hits give low values 1.01 | locus YFR010W, strain ubp6, hits give low values 1 | locus YGL078C, strain dbp3, hits give low values 1 | locus YGL086W, strain mad1, hits give low values 1.01 | locus YGL167C, strain pmr1, hits give low values 1 | locus YGL173C, strain kem1, hits give low values 1.01 | locus YGL227W, strain vid30, hits give low values 0.999 | locus YGL240W, strain doc1, hits give low values 0.996 | locus YGL248W, strain PDE1, hits give low values 1.01 | locus YGL253W, strain hxk2, hits give low values 0.993 | locus YGR078C, strain PAC10, hits give low values 1.01 | locus YGR135W, strain pre9, hits give low values 0.972 | locus YGR229C, strain SMI1, hits give low values 1.02 | locus YGR252W, strain gcn5, hits give low values 0.938 | locus YHR013C, strain ard1, hits give low values 1.02 | locus YHR027C, strain rpn1, hits give low values 1.01 | locus YHR030C, strain SLT2, hits give low values 1 and 0.987 | locus YHR079C, strain IRE1 (second series), hits give low values 0.994 | locus YHR079C, strain IRE1, hits give low values 0.989 | locus YHR094C, strain hxt1, hits give low values 0.993 | locus YHR129C, strain ARP1, hits give low values 1.01 | locus YHR142W, strain chs7, hits give low values 0.994 | locus YHR200W, strain rpn10, hits give low values 1.01 | locus YIL066C, strain RNR3, hits give low values 1.02 | locus YIL073C, strain SPO22, hits give low values 0.991 | locus YIL125W, strain kgd1, hits give low values 0.995 | locus YIR030C, strain dcg1, hits give low values 1 | locus YJL092W, strain hpr5, hits give low values 0.994 | locus YJL095W, strain BCK1 (second series), hits give low values 1 | locus YJL095W, strain BCK1, hits give low values 1.01 and 0.979 | locus YJL115W, strain asf1, hits give low values 1 | locus YJL129C, strain trk1, hits give low values 0.989 | locus YJL134W, strain LCB3, hits give low values 1.01 | locus YJL154C, strain vps35, hits give low values 1 | locus YJL164C, strain tpk1, hits give low values 0.998 | locus YJL166W, strain qcr8, hits give low values 0.997 | locus YJL168C, strain set2, hits give low values 1 | locus YJL187C, strain SWE1 (second series), hits give low values 1.01 | locus YJL187C, strain SWE1, hits give low values 0.999
